Bioassay records deposited in PubChem BioAssay by several laboratories.
Hits are enriched below; roughly 0.51% of the tested compounds scored in any of these assays.
phage Ecoli inh – E. coli growth loss with phage present. inhibition, % at 11.9 µM. 0.26% of 360,000 active. growth absorbance; in the data active means inhibition above about 11%
AddAB inh – less growth of phage-infected E. coli with AddAB. inhibition, % at 11.9 µM. E. coli expressing H. pylori AddAB, absorbance growth. 0.29% of 330,000 active; in the data active means inhibition above about 12%;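 further: 0% = vehicle wells of infected cells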
E coli growth-1 – reduces bacterial viability in AddAB counter-screen. inhibition, % at 11.9 µM. E. coli V3065 growth, OD600 absorbance, 18 h. 0.27% of 330,000 active. AID 449728;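 active means inhibition above the campaign's mean inhibition across all tested compounds plus 3 SD, cut at about 9.9% in these data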;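 further: uninfected addAB+ strain grown without phage in ampicillin broth; 0% = DMSO wells and 100% = ciprofloxacin 0.95 µg/ml wells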
E coli growth-2 – E. coli growth inhibition; 0.21% of 330,000 active; OD600 absorbance (test concentration not listed); Escherichia coli growth, OD600, 23 h; active compounds read low;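 active means OD600 absorbance below the run mean of sample wells minus 3.6 SD, in any replicate, cut at about 0.56 in these data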
Tat transport – E. coli Tat transport inhibition | E. coli MC4100 TorA-mCherry Tat export, fluorescence | inhibition, % at 10 µM | 0.036% of 340,000 active | AID 488895;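 active means mean replicate inhibition at least 50% and at least half of replicates individually reaching 50%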;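 further: exported cargo escapes ClpAP degradation while cytoplasmic cargo is degraded and loses fluorescence; 0% = median of neutral control wells and 100% = median of NaSCN control wells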
AddAB confirm – confirmation screen: growth loss of phage-infected E. coli expressing H. pylori AddAB; shares compounds with AddAB inh; inhibition, % at 11.9 µM; E. coli V3065 expressing H. pylori AddAB, T4 phage, OD; T4 phage with gene 2 nonsense mutations; 64% of 880 active; AID 488942;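 active means mean inhibition above a set limit taken from the earlier primary screen, cut at about 13% in these data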;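 further: higher means less bacterial growth since AddAB block lets phage replicate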
RecBCD counter – reduces growth of phage-infected RecBCD+ E. coli, AddAB inhibitor counter-screen; inhibition, % at 11.9 µM; E. coli V66 + mutant T4 phage, OD growth; AID 488955; shares compounds with AddAB inh; 73% of 880 active;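 active means mean inhibition above the mean of solvent-only control wells plus 3 SD, cut at about 4% in these data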;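 further: optical density read after an 18 h incubation at 37 °C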
Bact viability – counter-screen: bacterial growth inhibition. bacterial viability, absorbance (AddAB counterscreen). shares compounds with AddAB inh. 35% of 880 active. AID 488956. inhibition, % at 11.9 µM; in the data active means inhibition above about 25%
An asterisk follows results filed as active; x = no result given.

SMILES	phage Ecoli inh	AddAB inh	E coli growth-1	E coli growth-2	Tat transport	AddAB confirm	RecBCD counter	Bact viability
CC(=O)NN1C(=O)c2ccccc2NC1c1ccc([N+](=O)[O-])o1 (stereo not given)	4.5	17.8*	14.8*	0.598	-9.6	79.2*	5.9*	30.0*
Cc1[nH]n(-c2ccccc2)c(=O)c1C(=O)c1ccc(Cl)cc1	-0.5	97.0*	96.1*	0.675	-1.3	0.2	-1.5	-6.0
CC(=O)OCC1=C(C(=O)OC(C)(C)C)N2C(=O)[C@@H](NC(=O)Cc3ccccc3)[C@H]2SC1	1.5	x	x	0.723	-5.2	x	x	x
CC(C(=O)Nc1ccc2ccccc2c1)C1C[C@]1(C)C(NS(=O)(=O)c1ccc(-c2ccccc2)cc1)c1ccccc1 (stereo not given in full)	x	x	x	0.704	x	x	x	x
O=C(NCc1cccnc1)Nc1ccc2c(c1)OCO2	2.5	13.8*	0.5	0.682	0.4	-1.7	1.3	-1.3
CCOC(=O)c1ccc(NC(=O)CSc2ccc(-c3cccnc3)nn2)cc1	4.9	16.0*	3.5	x	-15.4	3.1	4.1*	-0.3
O=C1c2ccccc2NC(c2ccc(-c3cccs3)o2)N1O (stereo not given)	9.2	4.5	6.2	0.693	-10.3	x	x	x
CCCOc1ccc(/C=N/NC(=S)Nc2ccccc2[N+](=O)[O-])c(O)c1	6.8	10.1	10.9*	x	x	x	x	x
CS(=O)(=O)c1ccc(C(=O)NC(Cc2ccccc2)c2ccccc2)cc1 (stereo not given)	1.4	2.5	2.0	0.692	9.3	x	x	x
O=C(Nc1ccc(Cl)cc1)Nc1cc([N+](=O)[O-])ccc1F	3.5	3.0	1.3	0.601	-10.9	x	x	x
CC(=O)n1cc(C=NNC(N)=S)c2ccccc21	x	x	x	0.708	x	x	x	x
CC(O)c1nc2ccccc2n1CC(=O)Nc1ccc2c(c1)OCCO2 (stereo not given)	1.1	1.7	0.1	0.749	-8.5	x	x	x
COc1ccc(-n2c(C)cc(/C=N/Nc3nnc(C)n3N)c2C)cc1	1.2	13.6*	3.4	x	-17.4	5.9	0.6	-2.6
O=C(NN=Cc1cc(Br)ccc1O)C(=O)Nc1ccccc1OC(F)(F)C(F)F	x	x	x	0.736	x	x	x	x
Cc1ccc(NC(=O)COC(=O)C2CCN(c3ccc(C(F)(F)F)cn3)CC2)cc1C	6.2	96.1*	52.5*	0.707	9.4	-3.6	-1.7	-3.2
O=c1c2ccccc2[nH]c2ccccc12	8.6	13.9*	4.7	0.569	-8.4	5.6	4.8*	3.4
CC1=NN(C(=O)c2ccc(Cn3cc(Br)c([N+](=O)[O-])n3)o2)C(O)(C(F)(F)F)C1 (stereo not given)	9.1	18.3*	7.8	0.665	-2.8	8.0	2.5	5.1
CC1CCC[C@@]2(O1)OC(CCO)CC(O)C2O (stereo not given in full)	x	x	x	0.667	x	x	x	x
CCCCCC(=O)N1CC2(CC(c3cccc(NC(=O)CC)c3)=NO2)CC1C(N)=O (stereo not given)	x	x	x	0.684	x	x	x	x
CC(=O)Oc1ccc2occ(C=Nc3cc(=O)[nH]c(=S)[nH]3)c(=O)c2c1	x	x	x	0.697	x	x	x	x
Oc1ccc(N=Nc2c(O)ccc3ccccc23)cc1	3.1	13.3*	12.8*	0.594	-5.4	60.2*	3.9	16.8
CN(Cc1nc(Cc2ccccc2F)no1)CC1(N2CCOCC2)CCCCC1	2.5	4.3	-1.6	0.652	8.6	x	x	x
Cc1ccc(C(NC(=O)C(C)C)c2cc([N+](=O)[O-])c3cccnc3c2O)cc1 (stereo not given)	2.7	5.9	1.0	0.664	-8.3	x	x	x
CC(C)Cc1cc(C(=O)NCCN2CCOCC2)no1	1.6	18.9*	4.5	0.716	-7.9	-1.5	0.7	-1.3
CC(C)NC(=S)NN=Cc1cc(Br)ccc1O	x	x	x	0.638	x	x	x	x
SMILES	phage Ecoli inh	AddAB inh	E coli growth-1	E coli growth-2	Tat transport	AddAB confirm	RecBCD counter	Bact viability
C/C(C=NNC(=O)c1cc(-c2ccc3ccccc3c2)n[nH]1)=C\c1ccco1	x	x	x	0.736	x	x	x	x
O=C(N/N=C\c1ccc(F)cc1)c1ccc(Cn2cc(Br)c([N+](=O)[O-])n2)o1	9.2	36.3*	32.9*	x	-1.1	54.4*	5.8*	37.7*
O=C(COc1ccc([N+](=O)[O-])cc1)NNC(=S)NC(=O)c1ccc(Br)cc1	-4.1	98.2*	95.8*	0.586	-13.3	-2.0	-0.3	3.4
O=C(C1=CC(c2ccc(Br)cc2)CC(OCCCCO)O1)N1CCN(Cc2ccccc2)CC1 (stereo not given)	x	x	x	0.632	x	x	x	x
C#CCOCCOCCOCCNc1nc(N2CCN(C(=O)C(CCCCN)n3cc(C(N)CC(C)C)nn3)CC2)nc(N2CCN(C(=O)C(CCC(=O)O)n3cc(C(N)C(C)CC)nn3)CC2)n1 (stereo not given)	x	x	x	0.668	x	x	x	x
COc1ccc(C=NN2CCN(C)CC2)cc1OC	x	x	x	0.746	x	x	x	x
Cc1cc(C)cc(NC(=O)c2ccc([N+](=O)[O-])o2)c1	9.6	x	x	0.558	-4.9	x	x	x
c1ccc(-c2cc3c(ccc4nonc43)nn2)cc1	0.3	4.0	1.7	0.661	-0.5	x	x	x
Cc1ccc(-n2c(-c3ccc(Br)cc3)c[n+]3c2CCc2ccc4cccnc4c2-3)cc1	5.4	30.9*	24.3*	0.491*	-8.2	76.2*	5.5*	20.6
O=c1c2ccccc2nc(/C=C/c2ccc([N+](=O)[O-])o2)n1CCCO	9.4	31.1*	20.0*	0.684	1.1	97.6*	10.8*	41.2*
O=C(Nc1nc(-c2cccs2)cs1)c1ccc([N+](=O)[O-])o1	10.1	13.0*	6.5	0.515*	-19.3	84.9*	7.5*	13.0
COc1ccc(Cc2nnc(NN)[nH]c2=O)cc1OC	0.4	97.2*	92.7*	0.0805*	11.5	98.8*	11.5*	96.6*
CCCCCCCCn1ccc(=N)cc1	2.5	13.1*	10.1*	0.611	-5.7	-2.9	-0.1	-1.8
COc1ccc(C=NNC(=S)Nc2ccccc2)cc1COc1cccc(C)c1C	x	x	x	0.742	x	x	x	x
CCC(C)C(NC(=O)Nc1cccc(Cl)c1)C(=O)O (stereo not given)	x	x	x	0.686	x	x	x	x
CCc1ccc(C(=O)/C=C/Nc2ccc(S(=O)(=O)Nc3onc(C)c3C)cc2)cc1	6.8	14.2*	4.4	0.673	4.1	-0.7	3.4	1.7
CCCS(=O)(=O)c1c(S(=O)(=O)CCC)c2c(C)cccn2c1C(=O)N/N=C/c1cc(O)cc(O)c1	9.6	13.9*	8.2	x	-6.0	3.5	6.0*	0.5
CCOC(=O)C1=C(C)NC2=C(C(=O)c3ccccc32)C1c1ccc([N+](=O)[O-])o1 (stereo not given)	6.0	25.9*	12.5*	0.627	0.6	32.3*	1.8	14.7
CCCCCCCCn1c2c(c(=N)c3ccccc31)CCC2	7.8	x	x	0.592	-0.6	x	x	x
COc1ccc(-n2nc(C(=O)NCC(=O)Nc3cccc(NC(C)=O)c3)c3ccccc3c2=O)cc1	-4.8	1.4	-1.8	0.571*	-16.3	x	x	x
